Targets with a hit are over-represented here; the source holds about 8,800 in all. About 0.5% of all pairs of compound and target were hits. Values without a mark were called inactive.

Sequence of UniProt Q71SY5 (Q71SY5 whole entry, looked up): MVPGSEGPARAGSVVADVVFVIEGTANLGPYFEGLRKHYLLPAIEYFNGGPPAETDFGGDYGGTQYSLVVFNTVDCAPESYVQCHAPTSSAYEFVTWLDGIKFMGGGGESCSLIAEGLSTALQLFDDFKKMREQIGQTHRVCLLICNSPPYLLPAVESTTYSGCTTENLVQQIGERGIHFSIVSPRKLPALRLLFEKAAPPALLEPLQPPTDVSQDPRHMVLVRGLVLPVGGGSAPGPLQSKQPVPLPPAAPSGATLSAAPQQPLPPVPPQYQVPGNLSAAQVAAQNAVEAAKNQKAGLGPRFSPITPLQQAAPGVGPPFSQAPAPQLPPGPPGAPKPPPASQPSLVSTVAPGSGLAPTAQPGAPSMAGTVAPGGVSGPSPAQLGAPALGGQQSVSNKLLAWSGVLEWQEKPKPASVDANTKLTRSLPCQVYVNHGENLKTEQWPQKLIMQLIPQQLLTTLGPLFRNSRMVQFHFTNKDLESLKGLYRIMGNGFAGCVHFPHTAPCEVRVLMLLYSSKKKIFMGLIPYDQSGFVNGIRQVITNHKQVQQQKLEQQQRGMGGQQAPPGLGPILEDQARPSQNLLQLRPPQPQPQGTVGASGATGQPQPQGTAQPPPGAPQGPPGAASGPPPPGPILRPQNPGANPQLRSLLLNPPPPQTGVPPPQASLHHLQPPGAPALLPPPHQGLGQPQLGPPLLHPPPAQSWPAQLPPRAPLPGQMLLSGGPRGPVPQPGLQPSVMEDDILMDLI
Sequence of UniProt Q9BTT4 (Q9BTT4 whole entry, looked up): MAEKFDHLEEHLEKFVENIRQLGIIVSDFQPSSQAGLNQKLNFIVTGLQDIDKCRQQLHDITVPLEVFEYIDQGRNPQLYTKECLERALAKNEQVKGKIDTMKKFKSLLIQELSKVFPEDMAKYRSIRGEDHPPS
Sequence of UniProt P27361 (P27361 whole entry, looked up): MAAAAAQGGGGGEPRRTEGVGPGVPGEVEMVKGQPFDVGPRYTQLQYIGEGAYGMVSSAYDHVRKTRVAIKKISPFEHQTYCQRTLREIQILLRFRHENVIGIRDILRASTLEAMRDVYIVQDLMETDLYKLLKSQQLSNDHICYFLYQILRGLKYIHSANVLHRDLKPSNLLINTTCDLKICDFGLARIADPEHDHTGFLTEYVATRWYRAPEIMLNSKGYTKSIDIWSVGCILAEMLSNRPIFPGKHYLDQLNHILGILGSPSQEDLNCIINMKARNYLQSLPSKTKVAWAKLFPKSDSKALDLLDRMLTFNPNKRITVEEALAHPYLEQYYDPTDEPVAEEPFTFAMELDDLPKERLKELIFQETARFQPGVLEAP
Sequence of UniProt P53667 (P53667 whole entry, looked up): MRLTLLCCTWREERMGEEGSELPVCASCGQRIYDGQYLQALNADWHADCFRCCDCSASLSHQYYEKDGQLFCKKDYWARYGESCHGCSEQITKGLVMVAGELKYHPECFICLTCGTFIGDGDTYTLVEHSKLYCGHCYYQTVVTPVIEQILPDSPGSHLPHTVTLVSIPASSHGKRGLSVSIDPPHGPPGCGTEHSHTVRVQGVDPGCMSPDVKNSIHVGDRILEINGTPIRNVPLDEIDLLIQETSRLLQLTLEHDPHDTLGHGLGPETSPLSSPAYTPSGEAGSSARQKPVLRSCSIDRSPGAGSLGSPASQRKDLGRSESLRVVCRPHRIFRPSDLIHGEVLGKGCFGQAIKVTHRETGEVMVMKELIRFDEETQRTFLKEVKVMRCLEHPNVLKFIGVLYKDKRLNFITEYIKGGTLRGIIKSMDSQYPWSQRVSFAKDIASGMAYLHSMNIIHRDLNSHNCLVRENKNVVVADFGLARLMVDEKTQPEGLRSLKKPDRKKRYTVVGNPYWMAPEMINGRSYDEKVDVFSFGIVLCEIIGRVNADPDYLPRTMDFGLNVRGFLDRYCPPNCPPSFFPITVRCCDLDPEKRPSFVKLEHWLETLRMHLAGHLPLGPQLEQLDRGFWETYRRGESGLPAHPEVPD
Sequence of UniProt Q9BTE3 (Q9BTE3 whole entry, looked up): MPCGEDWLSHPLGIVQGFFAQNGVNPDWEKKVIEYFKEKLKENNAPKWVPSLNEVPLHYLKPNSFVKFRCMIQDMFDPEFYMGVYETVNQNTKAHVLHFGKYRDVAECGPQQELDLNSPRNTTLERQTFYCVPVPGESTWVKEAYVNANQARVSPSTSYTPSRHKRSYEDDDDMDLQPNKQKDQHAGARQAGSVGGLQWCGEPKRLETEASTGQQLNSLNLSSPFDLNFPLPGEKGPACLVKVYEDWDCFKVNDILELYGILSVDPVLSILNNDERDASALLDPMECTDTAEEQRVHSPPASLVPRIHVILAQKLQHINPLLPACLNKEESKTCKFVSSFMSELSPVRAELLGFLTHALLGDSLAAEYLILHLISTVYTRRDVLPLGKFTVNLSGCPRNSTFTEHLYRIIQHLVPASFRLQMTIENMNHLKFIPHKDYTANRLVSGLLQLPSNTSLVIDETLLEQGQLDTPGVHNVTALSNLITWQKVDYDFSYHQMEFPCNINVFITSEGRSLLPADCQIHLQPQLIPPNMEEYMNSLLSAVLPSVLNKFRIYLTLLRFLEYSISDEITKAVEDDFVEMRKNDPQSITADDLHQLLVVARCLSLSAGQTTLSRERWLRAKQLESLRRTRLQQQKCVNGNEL
Sequence of UniProt P27816 (P27816 whole entry, looked up): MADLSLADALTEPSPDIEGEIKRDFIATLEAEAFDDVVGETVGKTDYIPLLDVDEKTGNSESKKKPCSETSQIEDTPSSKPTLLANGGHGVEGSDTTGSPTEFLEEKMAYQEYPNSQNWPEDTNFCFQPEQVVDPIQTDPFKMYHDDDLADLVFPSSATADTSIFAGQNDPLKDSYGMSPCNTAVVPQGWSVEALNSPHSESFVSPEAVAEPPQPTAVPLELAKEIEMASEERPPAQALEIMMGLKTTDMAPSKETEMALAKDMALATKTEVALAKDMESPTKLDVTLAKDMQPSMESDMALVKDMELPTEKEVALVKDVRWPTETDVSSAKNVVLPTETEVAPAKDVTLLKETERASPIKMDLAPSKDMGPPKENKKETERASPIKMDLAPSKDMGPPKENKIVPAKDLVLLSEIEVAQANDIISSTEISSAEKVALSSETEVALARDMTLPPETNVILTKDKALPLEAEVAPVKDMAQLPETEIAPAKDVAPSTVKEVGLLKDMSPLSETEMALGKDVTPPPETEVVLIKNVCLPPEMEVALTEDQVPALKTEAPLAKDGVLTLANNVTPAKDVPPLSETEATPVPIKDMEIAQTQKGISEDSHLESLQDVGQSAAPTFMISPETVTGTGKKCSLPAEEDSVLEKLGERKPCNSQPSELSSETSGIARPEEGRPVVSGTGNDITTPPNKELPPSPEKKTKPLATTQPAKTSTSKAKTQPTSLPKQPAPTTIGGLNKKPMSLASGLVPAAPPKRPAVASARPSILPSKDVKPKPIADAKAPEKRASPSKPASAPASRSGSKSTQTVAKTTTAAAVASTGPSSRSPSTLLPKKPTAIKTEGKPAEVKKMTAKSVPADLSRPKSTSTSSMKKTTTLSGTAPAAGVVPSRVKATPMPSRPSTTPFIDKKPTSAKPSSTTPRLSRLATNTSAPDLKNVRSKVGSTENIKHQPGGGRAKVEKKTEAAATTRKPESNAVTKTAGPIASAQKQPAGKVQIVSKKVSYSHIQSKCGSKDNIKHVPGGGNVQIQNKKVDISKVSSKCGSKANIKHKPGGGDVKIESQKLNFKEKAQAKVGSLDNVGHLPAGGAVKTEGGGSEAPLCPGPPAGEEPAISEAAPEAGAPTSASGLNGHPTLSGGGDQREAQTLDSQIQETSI
Sequence of UniProt Q2VIQ3 (Q2VIQ3 whole entry, looked up): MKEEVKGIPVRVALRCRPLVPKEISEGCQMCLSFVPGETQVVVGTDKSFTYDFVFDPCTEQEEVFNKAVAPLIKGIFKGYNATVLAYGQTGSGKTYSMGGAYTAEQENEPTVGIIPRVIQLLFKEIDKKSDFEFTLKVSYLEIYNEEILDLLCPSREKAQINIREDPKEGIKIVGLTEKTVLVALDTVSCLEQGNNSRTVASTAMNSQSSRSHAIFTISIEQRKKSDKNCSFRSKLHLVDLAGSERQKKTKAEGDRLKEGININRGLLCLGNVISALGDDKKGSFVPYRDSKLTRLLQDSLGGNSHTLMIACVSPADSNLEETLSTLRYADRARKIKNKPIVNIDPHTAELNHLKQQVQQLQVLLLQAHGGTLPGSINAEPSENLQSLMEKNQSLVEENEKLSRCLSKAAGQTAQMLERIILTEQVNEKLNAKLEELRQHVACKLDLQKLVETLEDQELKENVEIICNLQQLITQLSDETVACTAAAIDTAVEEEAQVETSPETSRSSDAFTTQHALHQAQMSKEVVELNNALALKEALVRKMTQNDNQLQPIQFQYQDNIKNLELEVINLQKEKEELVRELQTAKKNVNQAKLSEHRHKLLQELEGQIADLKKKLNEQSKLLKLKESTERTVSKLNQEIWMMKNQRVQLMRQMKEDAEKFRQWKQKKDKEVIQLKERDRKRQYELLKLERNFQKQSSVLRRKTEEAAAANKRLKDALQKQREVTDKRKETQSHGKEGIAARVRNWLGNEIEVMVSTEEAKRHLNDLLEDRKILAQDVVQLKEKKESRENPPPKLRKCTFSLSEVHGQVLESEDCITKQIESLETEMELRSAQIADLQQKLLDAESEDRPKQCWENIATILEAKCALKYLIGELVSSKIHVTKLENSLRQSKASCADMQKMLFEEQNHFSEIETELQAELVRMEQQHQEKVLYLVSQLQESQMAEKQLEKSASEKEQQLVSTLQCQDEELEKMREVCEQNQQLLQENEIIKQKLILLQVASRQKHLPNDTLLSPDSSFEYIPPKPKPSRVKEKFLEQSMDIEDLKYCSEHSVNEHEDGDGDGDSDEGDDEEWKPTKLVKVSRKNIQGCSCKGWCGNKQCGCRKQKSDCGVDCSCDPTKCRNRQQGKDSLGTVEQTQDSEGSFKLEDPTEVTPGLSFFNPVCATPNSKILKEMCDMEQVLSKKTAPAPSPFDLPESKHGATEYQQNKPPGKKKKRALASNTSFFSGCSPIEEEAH

Compound in one assay: CC[C@@H]1C(=O)N(C)c2cnc(Nc3ccc(C(=O)NC4CCN(C)CC4)cc3OC)nc2N1C1CCCC1
Kind of assay: log2 fold change, soluble protein after heating vs DMSO (PISA); higher = thermal stabilisation; K562 lysate, 10 uM; active = over 0.2 and 3.5 SD of the protein, either way, in both replicates (recomputed). In outline:
(§1)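 Pellets of K562 cells were dounce-homogenised in PBS pH 7.4 with 1 mM MgCl2, and the crude extract was held at 1 mg/mL protein for a 30 min treatment with 10 μM compound. Aliquots were heated for 3 min over 48°C-58°C and pooled before NP-40 was added to 0.5% at 4°C. The supernatant from 21,000xg for 90 min was quantified by TMTpro 16plex LC-MS/MS with channel sums equalised. Values are reported from duplicates as log-two fold change in thermal stability relative to solvent controls.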
Consider MCMBP isoform 2 (UniProt Q9BTE3), for which the log2 fold change was 0.059. For the target MACO1 (UniProt Q8N5G2), the log2 fold change is 0.296 (active). Turning to LEPROT (UniProt O15243), the log2 fold change is 0.144. Take LSS (UniProt P48449): the log2 fold change was -0.078. For KIF4B (UniProt Q2VIQ3), the log2 fold change is -0.102. Regarding MRPL27 (UniProt Q9P0M9), the log2 fold change was 0.076. Turning to MED25 isoform 3 (UniProt Q71SY5), the log2 fold change is -0.256 (active). On to MAP7D3 (UniProt Q8IWC1), for which the log2 fold change is -0.056. For the target MITD1 (UniProt Q8WV92), the log2 fold change is 0.013. Consider MED14 (UniProt O60244), for which the log2 fold change is -0.084. As to LIMK2 isoform 3 (UniProt P53671), the log2 fold change was -0.173. Consider LAMP1 (UniProt P11279), for which the log2 fold change is 0.059. On the same count and under the same terms, the value for MAPK3 (UniProt P27361) was 0.01; that for MAN2B2 (UniProt Q9Y2E5) was -0.013. On to MAST2 (UniProt Q6P0Q8), for which the log2 fold change is 0.068. On to MGST3 (UniProt O14880), for which the log2 fold change was 0.078.

With MAPK14 (UniProt Q16539), the log2 fold change is -0.192. On to LRRC7 (UniProt Q96NW7), for which the log2 fold change was 0.056. In the case of MIF4GD isoform 3 (UniProt A9UHW6), the log2 fold change is -0.019. As for MAP4K2 (UniProt Q12851), the log2 fold change is -0.009. Regarding LIMK1 (UniProt P53667), the log2 fold change is -0.195. Turning to MINDY1 isoform 3 (UniProt Q8N5J2), the log2 fold change is 0.059. Consider MAP4 isoform 5 (UniProt P27816), for which the log2 fold change was 0.069.

Regarding MAPKAPK3 (UniProt Q16644), the log2 fold change is -0.145. In the case of LPCAT1 (UniProt Q8NF37), the log2 fold change is 0.037. Consider MANEA (UniProt Q5SRI9), for which the log2 fold change is -0.001. As to MRPL30 isoform 2 (UniProt Q8TCC3), the log2 fold change is -0.068. Same read-out and setting: under KRIT1 (UniProt O00522) stands -0.009; under LTN1 isoform 3 (UniProt O94822), -0.06; under MAPK8 isoform 3 (UniProt P45983), -0.123. For the target MED10 (UniProt Q9BTT4), the log2 fold change was 0.133. Consider MAP3K4 (UniProt Q9Y6R4), for which the log2 fold change is 0.145. As to MAP4K4 isoform 6 (UniProt O95819), the log2 fold change was 0.06.

Compound in another assay: CC[C@@H]1C(=O)N(C)c2cnc(Nc3ccc(C(=O)N[C@H]4CC[C@H](N5CCN(CC6CC6)CC5)CC4)cc3OC)nc2N1C(C)C [volasertib]
The description is as above. The method in brief:
as §1
For the target MCMBP isoform 2 (UniProt Q9BTE3), the log2 fold change is -0.004. Regarding MAP4K5 (UniProt Q9Y4K4), the log2 fold change was -0.069. In the case of MACO1 (UniProt Q8N5G2), the log2 fold change was -0.009. Turning to LEPROT (UniProt O15243), the log2 fold change was 0.102. For KLHL12 isoform 2 (UniProt Q53G59), the log2 fold change was -0.045. Same read-out and setting: under LSS (UniProt P48449) stands 0.434 (active); under KIF4B (UniProt Q2VIQ3), -0.003; under MRPL27 (UniProt Q9P0M9), 0.017. With MED25 isoform 3 (UniProt Q71SY5), the log2 fold change is -0.032.

On to MAP7D3 (UniProt Q8IWC1), for which the log2 fold change was 0.018. On to MITD1 (UniProt Q8WV92), for which the log2 fold change is -0.07. The same measure, in the same setting: under MED14 (UniProt O60244) stands -0.023. The same measure, in the same setting: under LIMK2 isoform 3 (UniProt P53671) stands -0.002; under LAMP1 (UniProt P11279), 0.056; under MAPK3 (UniProt P27361), -0.011. Consider MRPL35 (UniProt Q9NZE8), for which the log2 fold change is 0.013.

In the case of MAN2B2 (UniProt Q9Y2E5), the log2 fold change was -0.006.

For the target MAST2 (UniProt Q6P0Q8), the log2 fold change was 0.045.

On to MGST3 (UniProt O14880), for which the log2 fold change was 0.076. MAPK14 (UniProt Q16539): the log2 fold change was -0.056. Same read-out and setting: under LRRC7 (UniProt Q96NW7) stands 0.047; under MIF4GD isoform 3 (UniProt A9UHW6), -0.012; under MME (UniProt P08473), 0.001. On to MAP4K2 (UniProt Q12851), for which the log2 fold change is -0.035. Still for that read-out and setting: under LIMK1 (UniProt P53667) stands -0.215; under MCUB (UniProt Q9NWR8), -0.041. METTL21A (UniProt Q8WXB1): the log2 fold change was -0.034. Still for that read-out and setting: under MINDY1 isoform 3 (UniProt Q8N5J2) stands -0.041. On the same count and under the same terms, the value for MAP4 isoform 5 (UniProt P27816) was 0.044; that for MAPKAPK3 (UniProt Q16644) was 0.002; that for LPCAT1 (UniProt Q8NF37) was 0.097. Take MANEA (UniProt Q5SRI9): the log2 fold change is -0.084. In the case of MRPL30 isoform 2 (UniProt Q8TCC3), the log2 fold change is -0.013. As to KRIT1 (UniProt O00522), the log2 fold change is 0.036. Regarding LTN1 isoform 3 (UniProt O94822), the log2 fold change is -0.041. On to MAPK8 isoform 3 (UniProt P45983), for which the log2 fold change was -0.02.

MED10 (UniProt Q9BTT4): the log2 fold change was 0.066.

Turning to MAP3K4 (UniProt Q9Y6R4), the log2 fold change was 0.167. With MAP4K4 isoform 6 (UniProt O95819), the log2 fold change is -0.04.

These data come from the supplement of paper PMC10849652.
